Measurements from PubChem BioAssay.
A number with no mark means an inactive call. Where a call stands in place of a potency, no number is given. For part of these data: Potency and affinity values are given separately. Activity calls are given as the source filed them. Unless noted, how the calls were made is not given here.

Legend:
[1] = antimalarial activity against Dd2 strain (AID 2302;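 active means growth inhibition above 50% at the single 2 µM test dose, taken to imply half-maximal potency below 2 µM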); details: P. falciparum Dd2 in RBCs, LDH growth readout, 72 h; at 2 µM; hits give high values
[2] = HepG2 cytotoxicity, primary screen, cytotoxicity control for P. falciparum antimalarial project, cell-based, ATP luminescence (AID 2303;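 active means inhibition above 50%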); details: HepG2 viability, 24-48 h, at 10 µM, hits give high values
[3] = target: L-lactate dehydrogenase (Plasmodium falciparum (isolate CDC / Honduras)) (UniProt Q27743); experiment: PfLDH activity inhibition – cell lysate, 3D7 strain, counter-screen for P. falciparum growth inhibition project (AID 2304); details: P. falciparum 3D7 crude extract, LDH APAD/NBT absorbance; at 2 µM; hits give high values
[4] = inhibition of 3D7 malaria parasite growth – strain 3D7 (AID 2306); details: P. falciparum 3D7 erythrocytic growth, LDH absorbance, 72 h; at 2 µM; hits give high values
[5] = target: Calcium-dependent protein kinase 1 (Plasmodium falciparum (isolate 3D7)) (UniProt P62344); experiment: PfCDPK1 kinase inhibitors, biochemical, TCAMS library (AID 1159585; cut-off not given, nearly all actives have IC50 up to about 0.98 µM;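 further: inhibitors leave more ATP so luminescence rises with inhibition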); details: recombinant PfCDPK1, Kinase-Glo ATP depletion luminescence
[6] = target: Plasmodium falciparum protein kinase 6 (PK6, PF3D7_1337100) (UniProt Q8IDW1); experiment: PfPK6 kinase inhibitors, biochemical, TCAMS library (AID 1159586); details: recombinant PfPK6, Kinase-Glo ATP depletion luminescence
[7] = target: Protein kinase 7 (PK7), Plasmodium falciparum 3D7 (PF3D7_0213400) (UniProt Q7YTF7); experiment: inhibition of Plasmodium PK7 catalytic activity – biochemical, TCAMS antimalarial set, Kinase-Glo luminescence (AID 1159587); details: recombinant PfPK7, Kinase-Glo ATP depletion luminescence
[8] = target: Calcium-dependent protein kinase 4 (Plasmodium falciparum (isolate 3D7)) (UniProt Q8IBS5); experiment: PfCDPK4 kinase inhibitors, biochemical, TCAMS library (AID 1159588; cut-off not given, nearly all actives have IC50 up to about 0.91 µM); details: recombinant PfCDPK4, Kinase-Glo ATP depletion luminescence
Chain of Calcium-dependent protein kinase 4 (Plasmodium falciparum (isolate 3D7)) (Q8IBS5 whole entry, looked up): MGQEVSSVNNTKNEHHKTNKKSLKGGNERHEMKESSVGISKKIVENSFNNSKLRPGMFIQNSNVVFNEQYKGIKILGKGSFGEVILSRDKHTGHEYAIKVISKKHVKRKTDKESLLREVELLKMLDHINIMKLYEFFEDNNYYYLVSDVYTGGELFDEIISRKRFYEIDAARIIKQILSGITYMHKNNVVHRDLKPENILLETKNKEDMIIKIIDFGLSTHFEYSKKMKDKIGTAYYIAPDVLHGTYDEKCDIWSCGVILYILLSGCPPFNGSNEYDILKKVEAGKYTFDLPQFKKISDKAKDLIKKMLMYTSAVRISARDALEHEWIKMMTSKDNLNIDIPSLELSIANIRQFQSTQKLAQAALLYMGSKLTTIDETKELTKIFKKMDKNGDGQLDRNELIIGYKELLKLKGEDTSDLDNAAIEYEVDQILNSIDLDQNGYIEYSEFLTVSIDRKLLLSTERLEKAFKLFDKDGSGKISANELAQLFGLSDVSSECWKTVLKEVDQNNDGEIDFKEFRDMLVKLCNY

Chain of Protein kinase 7 (PK7), Plasmodium falciparum 3D7 (PF3D7_0213400) (Q7YTF7 1-343): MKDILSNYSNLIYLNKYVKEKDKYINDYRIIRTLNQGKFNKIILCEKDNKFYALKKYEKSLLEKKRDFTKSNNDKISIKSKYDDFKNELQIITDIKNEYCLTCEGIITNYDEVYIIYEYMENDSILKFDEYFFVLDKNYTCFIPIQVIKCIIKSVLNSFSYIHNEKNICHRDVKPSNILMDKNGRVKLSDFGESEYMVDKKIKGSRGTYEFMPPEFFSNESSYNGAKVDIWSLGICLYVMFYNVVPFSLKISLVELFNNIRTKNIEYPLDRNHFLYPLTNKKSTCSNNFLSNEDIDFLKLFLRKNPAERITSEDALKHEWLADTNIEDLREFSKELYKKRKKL
Chain of Plasmodium falciparum protein kinase 6 (PK6, PF3D7_1337100) (Q8IDW1 1-305): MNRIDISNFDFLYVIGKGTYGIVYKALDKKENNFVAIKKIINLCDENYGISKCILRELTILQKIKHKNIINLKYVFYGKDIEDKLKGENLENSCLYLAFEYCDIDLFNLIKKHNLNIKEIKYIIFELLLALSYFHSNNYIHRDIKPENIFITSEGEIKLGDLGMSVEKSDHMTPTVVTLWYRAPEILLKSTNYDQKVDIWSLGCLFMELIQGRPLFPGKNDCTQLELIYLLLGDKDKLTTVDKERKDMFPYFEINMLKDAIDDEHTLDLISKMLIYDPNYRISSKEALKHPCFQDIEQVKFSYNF
Chain of L-lactate dehydrogenase (Plasmodium falciparum (isolate CDC / Honduras)) (Q27743 whole entry, looked up): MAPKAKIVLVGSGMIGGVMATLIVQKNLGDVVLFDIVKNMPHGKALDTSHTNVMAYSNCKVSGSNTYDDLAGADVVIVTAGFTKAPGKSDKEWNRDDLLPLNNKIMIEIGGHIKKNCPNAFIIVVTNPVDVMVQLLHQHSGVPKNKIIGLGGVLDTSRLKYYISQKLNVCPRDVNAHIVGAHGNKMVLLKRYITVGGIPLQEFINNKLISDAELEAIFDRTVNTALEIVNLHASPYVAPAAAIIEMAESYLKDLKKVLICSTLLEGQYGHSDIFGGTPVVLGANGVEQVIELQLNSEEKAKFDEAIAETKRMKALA
Chain of Calcium-dependent protein kinase 1 (Plasmodium falciparum (isolate 3D7)) (P62344 whole entry, looked up): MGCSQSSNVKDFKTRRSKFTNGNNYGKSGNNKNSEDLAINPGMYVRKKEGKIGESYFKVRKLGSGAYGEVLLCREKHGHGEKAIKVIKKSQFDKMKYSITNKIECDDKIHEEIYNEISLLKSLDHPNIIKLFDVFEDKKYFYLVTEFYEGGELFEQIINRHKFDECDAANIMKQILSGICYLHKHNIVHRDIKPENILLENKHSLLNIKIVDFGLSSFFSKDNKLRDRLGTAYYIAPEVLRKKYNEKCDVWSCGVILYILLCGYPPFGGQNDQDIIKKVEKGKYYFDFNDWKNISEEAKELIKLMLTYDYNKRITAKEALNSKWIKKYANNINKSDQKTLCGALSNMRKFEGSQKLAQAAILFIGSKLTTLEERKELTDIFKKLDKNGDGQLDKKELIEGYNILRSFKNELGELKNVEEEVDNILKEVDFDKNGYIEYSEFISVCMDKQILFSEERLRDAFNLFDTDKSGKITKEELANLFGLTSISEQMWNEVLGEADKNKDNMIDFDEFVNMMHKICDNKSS

## O=C(NCCCCCN1CCCN(C(=O)Nc2ccc(F)c(C(F)(F)F)c2)CC1)[C@@H]1C[C@H]1c1ccc(Cl)c(Cl)c1
[1]
  growth inhibition: 1%
[2]
  inhibition: 61% (active)
[3]
  inhibition: 2%
[4]
  growth inhibition: 90% (active)
[5]
  outcome: inactive
[6]
  outcome: inactive
[7]
  outcome: inactive
[8]
  outcome: inactive

## Cc1cccc2[nH]c(-c3cccc(-c4cccc(C(=O)NCCc5cn(C)cn5)c4)c3)nc12
[1]
  growth inhibition: 78% (active)
[2]
  inhibition: 12%
[3]
  inhibition: 8%
[4]
  growth inhibition: 101% (active)
[5]
  outcome: inactive
[6]
  outcome: inactive
[7]
  outcome: inactive
[8]
  outcome: inactive

## Cc1cccn2c(=O)c3cc(C(=O)NC(C)c4ccccc4)c(=N)n(CCc4ccccc4)c3nc12 (configuration not stated)
[1]
  growth inhibition: 82% (active)
[2]
  inhibition: 5%
[3]
  inhibition: -3%
[4]
  growth inhibition: 101% (active)
[5]
  outcome: inactive
[6]
  outcome: inactive
[7]
  outcome: inactive
[8]
  outcome: inactive

## C=CCn1c(=N)c(C(=O)NCc2ccc(F)cc2)cc2c(=O)n3cccc(C)c3nc21
[1]
  growth inhibition: 11%
[2]
  inhibition: 16%
[3]
  inhibition: -2%
[4]
  growth inhibition: 92% (active)
[5]
  outcome: inactive
[6]
  outcome: inactive
[7]
  outcome: inactive
[8]
  outcome: inactive

## NC(N)=Nc1nc(-c2cccc(NC(=O)NCc3cccc4ccccc34)c2)cs1
[1]
  growth inhibition: 32%
[2]
  inhibition: 14%
[3]
  inhibition: 5%
[4]
  growth inhibition: 101% (active)
[5]
  outcome: inactive
[6]
  outcome: inactive
[7]
  outcome: inactive
[8]
  outcome: inactive

## CN1CCN(CCCN(Cc2ccc(-c3ccc(CNC4CCCC4)cc3)cc2)C(=O)CCC2CCCC2)CC1
[1]
  growth inhibition: 96% (active)
[2]
  inhibition: 92% (active)
[3]
  inhibition: 2%
[4]
  growth inhibition: 98% (active)
[5]
  outcome: inactive
[6]
  outcome: inactive
[7]
  outcome: inactive
[8]
  outcome: inactive

## O=C(Nc1cccc(C(F)(F)F)c1)c1cccc(S(=O)(=O)NC2CCCN(CC3CCCCC3)C2)c1 (configuration not stated)
[1]
  growth inhibition: 15%
[2]
  inhibition: 18%
[3]
  inhibition: 1%
[4]
  growth inhibition: 97% (active)
[5]
  outcome: inactive
[6]
  outcome: inactive
[7]
  outcome: inactive
[8]
  outcome: inactive

## CN1CCN(c2ccc(Cl)cc2NC(=O)C2COc3ccccc3O2)CC1 (configuration not stated)
[1]
  growth inhibition: 44%
[2]
  inhibition: 2%
[3]
  inhibition: 2%
[4]
  growth inhibition: 99% (active)
[5]
  outcome: inactive
[6]
  outcome: inactive
[7]
  outcome: inactive
[8]
  outcome: inactive

## COc1ccc(F)cc1-c1ccccc1CNC(=O)CN(C)S(=O)(=O)c1cc(C)cc(Cl)c1C
[1]
  growth inhibition: 73% (active)
[2]
  inhibition: -3%
[3]
  inhibition: -2%
[4]
  growth inhibition: 92% (active)
[5]
  outcome: inactive
[6]
  outcome: inactive
[7]
  outcome: inactive
[8]
  outcome: inactive
